4 molecules from PubChem BioAssay (NCI) can be followed below.

Structures are written as SMILES. The panel holds about 83,000 compounds, 20% with a hit somewhere; the sample as a whole holds those more often.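 Activity criterion: percent growth below 10, measured after cells in 96-well plates were exposed to a single compound concentration for 48 hours.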 Calls of active or inactive are those of the source.

This test relates to MDA-MB-468 breast. As to the kind of experiment: NCI-60 one-dose screen, 48 h (100 = growth as untreated, 0 = no growth, -100 = all killed). Conditions: 10 µM unless noted.
For `NS(=O)(=O)c1cccc(Nc2nc(SCC(=O)c3ccc(Br)cc3)nc3ccccc23)c1`, the growth is 61.3% (inactive). Regarding `CN(c1ccccc1)c1ncnc2c1ncn2C`, the growth was 113% (inactive). Under `COC(=O)c1c2c(c(C)[n+]([O-])c1C)C(=O)C(NCc1cccc(OC)c1)=CC2=O` stands -21.3% (active); under `COc1cc2nc(-c3ccc(C#N)cc3)[nH]c(=O)c2cc1OC`, 113% (inactive).
